About 83,000 compounds went through this panel and 20% of them were active in at least one assay; those are over-represented in the sample as a whole.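 48-hour exposure, single concentration, 96-well plates; percent growth endpoint where 0 means no net growth. Active: below 10.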 Unmarked numbers belong to inactive results. The source made the active and inactive calls.

The assay deals with NCI/ADR-RES ovarian. The experiment in a line: NCI-60 one-dose screen, 48 h (100 = growth as untreated, 0 = no growth, -100 = all killed). As to conditions: 10 µM unless noted. Here is the method: Growth inhibition of the NCI/ADR-RES human […] tumor cell line is measured as a screen for anti-cancer activity. Cells are grown in 96 well plates and exposed to the test compound for 48 hours. Compounds are tested at a single concentration, which is 10^-5 M for most compounds. The reported endpoint is percent growth (GI% or GIPRCNT), where numbers from 0 - 100% represent growth inhibition, and numbers from -100% - 0 represent cell death. For example, a value of 40 represents 60% growth inhibition. A value of 0 means no net growth occurred over the course of the experiment. A value of -40 indicates 40% of cells at the beginning of the experiment died by the end of the experiment. A value of -100 means all cells are dead at the end of the experiment.
NCI-60 Human Tumor Cell Lines Screen was performed using the standard one-dose NCI protocol, which is described in more detail at https://dtp.cancer.gov/discovery_development/nci-60/default.htm.
Compounds with GIPRCNT values below 10 were considered active. Activity score was based on GIPRCNT using the following formula: […]
Score is 0 for GIPRCNT values of 100 or above, 50 for GIPRCNT values of 0, and 100 for GIPRCNT values of -100.
With `COc1ccc(CCC2NCCc3c(Br)c4c(c(OC)c32)OCO4)cc1` (stereo not given), the growth is -13.9% (active).
With `O=C1CCC(N2C(=O)c3cccc(NCCCCCC(=O)N4CCN(c5ccc6nc7c(nc6c5C(F)(F)F)C(=O)c5ncccc5C7=O)CC4)c3C2=O)C(=O)N1` (stereo not given), the growth is 19.6%.
As for `C[C@H](NC(=O)c1ccc2c(-c3ccc(C(F)(F)F)cc3)cccc2c1)c1ccccn1`, the figure is 32.5%; as for `O=C(CSc1nc2c(c(=O)[nH]1)CCCC2)Nc1ccccc1C(=O)O`, 112%.
`c1n[nH]cc1-c1nc2ccc3cn[nH]c3c2c2c1CCCC2`: the growth is 88.7%.
In the case of `C=CCn1c(O)c(N=Nc2nc(-c3cc4ccccc4oc3=O)cs2)c2ccccc21`, the growth is 91.6%.
As for `Cn1cc(Nc2ncnc(-c3ccc(N4CCCC4)c(C#N)c3)n2)cn1`, the figure is 67.3%.
Take `COc1ccc(-c2cc(-c3cc(OC)c(OC)c(OC)c3)[nH]c(=O)c2C#N)cc1`: the growth is 42.2%.
For the compound `N#CC1=C(c2cccs2)Nc2c(c(-c3ccccc3)nn2-c2ccccc2)C12C(=O)Nc1ccccc12` (stereo not given), the growth is 61.6%.
With `Cn1cc(-c2cc(N)n3nc(-c4c[nH]c5ccccc45)cc3n2)c2cc(F)ccc21`, the growth is 19.1%.
Consider `OCCn1cc(-c2nc3ccc4[nH]ncc4c3c3c2CCCC3)cn1`, for which the growth is 76.8%.
As to `Cn1cc(-c2cc(N)n3nc(-c4c[nH]c5ccc(Cl)cc45)cc3n2)c2cc(Br)cnc21`, the growth is -54.7% (active).
As for `Cn1cc(-c2cc(N)n3nc(-c4c[nH]c5ccc(Cl)cc45)cc3n2)c2cccnc21`, the growth was -73.8% (active).
`CN(C)c1nc(NCCNS(=O)(=O)c2ccc(C(=O)/C=C/c3ccc(Cl)cc3)cc2)nc(N2CCOCC2)n1`: the growth is 25.5%.
`CCOC(=O)/C(F)=C/C1CC1C1CCN(C(=O)OC(C)(C)C)CC1` (stereo not given): the growth was 100%.
The same measure for `CN1C(=O)/C(=C\C(=O)c2cc3ccccc3oc2=O)c2ccccc21`: 53.3%; for `Clc1ccc(CNc2nc(SCCN3CCOCC3)nc3c2cnn3CC(Cl)c2ccc(Br)cc2)cc1` (stereo not given): 34.5%; for `N#CCc1nnc(NC(=O)c2ccc(-n3c(=O)[nH]c4ccccc4c3=O)cc2)s1`: 104%.
As for `O=C1/C(=C/c2cnc(-c3ccccc3)s2)SC(=S)N1Cc1ccc2c(c1)OCO2`, the figure is 77.2%; as for `CNS(=O)(=O)N1CCc2c(Br)c3c(c(OC)c2C1CCc1ccccc1)OCO3` (stereo not given), -10.9% (active); as for `COC(=O)c1ccc(-c2c(-c3ccccc3)c(F)c3oc(C(=O)OC)c(N)c3c2-c2ccccc2)cc1`, 94.3%.
The same measure for `Nc1nn2c(-c3cc4ccccc4oc3=O)ccnc2c1N=Nc1ccccc1`: 47.2%; for `COc1ccc2c(c1)N=c1c-2cc2c(O)[nH]c(=S)n2c1=O`: 26.7%.
On to `Nc1nn2c(-c3cc4cc(Br)ccc4oc3=O)ccnc2c1N=Nc1ccc(Br)cc1`, for which the growth is 14.1%.
As to `COc1c(B(O)O)cc(F)cc1-c1nc2c(F)cc3[nH]ncc3c2c2c1CCCC2`, the growth is 17.4%.
As to `COc1ccc(OC)c(Cn2cc(C#N)c(N)c2C(=O)c2ccc(Br)cc2)c1`, the growth is 23.2%.
As for `COc1cccc(-c2ccc(/C=N/NC(=O)c3[nH]c4ccc(Br)cc4c3-c3ccccc3)s2)c1`, the figure is -50.1% (active).
As for `O=C(CSc1nc2sc3c(c2c(=O)n1-c1ccc(Cl)cc1)CCCC3)NNC(=O)c1ccc(F)cc1`, the figure is 77.6%; as for `CCCCCCCCCCCCCCCCCC(=O)Nc1ccc(OC)cc1`, 101%; as for `CCOc1ccccc1[C@H]1C(C(=O)c2ccc(Cl)cc2)C2(N[C@@H]1c1ccccc1)C(=O)Nc1ccccc12` (stereo not given in full), -40.6% (active).
On to `O=C(Nc1ccc(-c2ccc3c(c2)NC(=O)/C3=C\c2ccc[nH]2)cc1)Nc1ccc(Cl)c(C(F)(F)F)c1`, for which the growth was 51.7%.
As for `Clc1ccc2c(NCCNC34CC5CC(CC(C5)C3)C4)ccnc2c1`, the figure is -71.3% (active); as for `O=C(Nc1ccc(S(=O)(=O)N2CCCCC2)cc1)C(Cl)Cl`, 114%; as for `O=C(N/N=C/c1c[nH]c2ccccc12)Nc1ccccc1Cl`, -9.92% (active).
The same measure for `O=C(NN1C(=O)/C(=C/C=C/c2ccc([N+](=O)[O-])o2)SC1=S)c1ccc([N+](=O)[O-])cc1`: -44% (active); for `FC(F)(F)c1cc2c(Cl)ncnc2n1CCN1CCOCC1`: 81.4%.
For `O=[N+]([O-])c1cccc(-c2nnc3c(/C=C/c4ccc(F)cc4)nc4ccccc4n23)c1`, the growth is 87.4%.
The same measure for `COc1ccccc1NC(=O)N/N=C/c1c[nH]c2ccccc12`: -9.65% (active).
As for `O=C(NC(=S)N1CCN(c2ncnc3c2cnn3-c2ccccc2)CC1)c1ccc(F)cc1`, the figure is 71.8%.
Turning to `O=C(NN1C(=O)/C(=C/C=C/c2ccc([N+](=O)[O-])o2)SC1=S)c1ccncc1`, the growth is -4.3% (active).

(Values after PubChem BioAssay (NCI).)
